# Experimental data: PubChem BioAssay AID1345083 (National Center for Advancing Translational Sciences (NCATS), 2018)
# Hit rate of the full screen: of about 94,000 compounds, about 6,200 (6.6%) were called active. Roughly 31% stayed inconclusive and do not appear here. This excerpt belongs to a sample that is enriched for actives. Unmarked numbers belong to inactive results. Calls follow the shape of the dose curve; as a rule, active = well fitted inhibition curve with a large enough effect; inconclusive = small, poorly fitted or top-dose-only effect; inactive = flat fitted curve, though single readings scatter.
# Assay: Cytotoxic Profiling in HEK 293 Cell Line of Diverse Libraries Using Quantitative High-Throughput Screening; also: nearly all actives have a fitted effect of over 60% in size
# Conditions: HEK 293 viability, ATP luminescence (CellTiter-Glo), 48-72 h; series mostly up to 115 µM; activity change, negative = cytotoxicity: at the top concentration
# Summary of the method: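 Viability of HEK 293 cells, plated at 250 cells/well, was judged by cellular ATP after compound treatment for 48 or 72 hr. Luminescence was imaged 10 min after CellTiter-Glo addition at room temperature.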
# % is scaled to controls: 0 for no effect and ±100 for the full control effect; potency is read from the fitted curve at half-maximal effect.
Compound,"activity change, negative = cytotoxicity",Potency,outcome
C#CCNC(=O)C[C@@H]1O[C@H](CNC(C)=O)[C@@H](O)[C@H]1O,–,–,inactive [at 230 µM]
CNC(=O)[C@@H]1CN(C(=O)c2cnc(C)cn2)C[C@H]1COC,-3.77%,–,–
CS(=O)(=O)c1ccc(CN2CCC[C@H]2c2nc(-c3ccc(N4CCC(C(N)=O)CC4)nc3)no2)cc1,-12.9%,–,–
COCc1cccc(C(=O)N2CC[C@@](C)(O)[C@@H](O)C2)n1,-0.59%,–,–
COc1cc(CN2CCC3(CC2)CC(O)CCO3)ccc1F (stereo not given),1.59%,–,–
Cc1nnc2ccc(N3CCC(NC(=O)c4ccccc4Cl)C3)nn12 (stereo not given),–,–,inactive
COc1ccc(S(=O)(=O)N2CCc3c(C(=O)NCc4ccncc4)cccc32)cc1,–,35.5 µM (active),–
CC(=O)N1CCC(N[C@H]2C[C@@H](Cc3cc(CN(C)c4ccccc4)on3)C2(C)C)CC1,–,70.8 µM (active),–
CC(C)C(=O)Nc1ccc(C2(C(=O)NCCN3CCCCC3)CCCCC2)cc1,-15.8%,–,–
COc1ccc(CNC(=O)[C@H]2O[C@H](CCN3CCN(C)CC3)CC[C@@H]2O)cc1,-12% [at 172 µM],–,–
CC(C)Oc1ccc(CN2CCCC(COc3ccccc3C(=O)N3CCCC3)C2)cc1 (stereo not given),–,39.8 µM (active),–
COc1ccc(-c2cc(N3CCCC(NC(=O)c4cc(F)ccc4Cl)C3)n[nH]2)cc1 (stereo not given),–,28.2 µM (active),–
O=C(N[C@@H]1CN(Cc2cccnc2)C[C@H]1CO)c1cccnc1,-8.4%,–,–
CN(CC1CCOC1)S(=O)(=O)c1ccccc1C(F)(F)F (stereo not given),-3.67%,–,–
O=C1N2CCCC2CN1C1CCN(Cc2ccsc2)CC1 (stereo not given),-3.09% [at 172 µM],–,–
COc1ccccc1C(=O)N1CCCN(c2ccc3nnc(C)n3n2)CC1,-1.49%,–,–
CN(C)C(=O)C1CN(C(=O)c2ccccc2Cl)CC12CCOCC2 (stereo not given),-0.809%,–,–
OC1CC(c2cc(N3CCC(c4nnc5n4CCCCC5)CC3)ncn2)C1 (stereo not given),2.4%,–,–
CCC(C(=O)Nc1ccc2c(c1)CN(Cc1cc(F)cc(F)c1)C(=O)CO2)c1ccccc1 (stereo not given),–,44.7 µM (active),–
CN1C[C@H](NS(C)(=O)=O)CCC[C@@H](C(=O)N(C)Cc2cccnc2)CC1=O,1.06% [at 172 µM],–,–
CCCN(CC1CCOC1)S(=O)(=O)c1ccccc1Cl (stereo not given),-22.3%,–,–
COc1cccc(NC(=O)N[C@H]2CCN(C(=O)C=C(C)C)[C@@H]2C(=O)N[C@@H](Cc2cccs2)C(N)=O)c1,-0.217%,–,–
CCOC(=O)[C@@H]1[C@@H](OC)C(=O)N(Cc2ccccc2)C12CCN(C(=O)c1ccc(F)cc1)CC2,-20.8%,–,–
O=C(O)CCNC(=O)Cn1nc2c(cc1=O)CCCCC2,7.02%,–,–
CCN(Cc1cnn(CC)c1)C(=O)C1CCCCC(=O)N1Cc1cccc(OC)c1 (stereo not given),-4.72%,–,–

Compound,"activity change, negative = cytotoxicity",Potency,outcome
O=C(Nc1ccc(Oc2ccccc2)cc1)O[C@@H]1CO[C@H]2[C@@H]1OC[C@@H]2NS(=O)(=O)c1cccs1,–,39.8 µM (active),–
O=C(Cc1ccc(F)cc1)NC1CCN(c2cc(-c3ccc(Cl)cc3)[nH]n2)CC1,1.39%,–,–
Cc1ccc(-c2noc([C@@H]3Cc4nc[nH]c4CN3Cc3cccc(C#N)c3)n2)cc1,–,89.1 µM (active),–
COc1ccc(-n2c(=O)c(C(=O)NCC3CC3)nc3cccnc32)cc1,–,–,inactive [at 172 µM]
O=C(NC1CCCCC1)C1CN(S(=O)(=O)c2cccc(Cl)c2)CC12CCOCC2 (stereo not given),-15.6%,–,–
COCCNC(=O)CC[C@]12CC[C@](C)(O)C[C@H]1C(C)(C)C[C@@H]2NC(=O)c1ccco1,1.79% [at 172 µM],–,–
Cc1nc(C)c(C(=O)N2CCCN(S(=O)(=O)c3ccccc3)CCC(=O)NCC2)s1,–,–,inactive
CCCNC(=O)N1CCOC[C@H](Oc2cccnc2)C1,2.59% [at 230 µM],–,–
COc1cccc(N2CCN(C(=O)C3(c4ccc(NC(C)=O)cc4)CCC3)CC2)c1,–,–,inactive
Cc1ccc2[nH]c(CCCn3cc(-c4nccn4C)nn3)nc2c1C,-2.12%,–,–
Cc1cnc(C(=O)N2CC[C@H](CO)[C@H](N(C)C)C2)cn1,-7.91%,–,–
COc1ccc(CN2C=C(C(=O)OCc3nc(C)no3)C(C)=NS2(=O)=O)cc1,-6.25%,–,–
CN(C)c1cccc(-c2cnc(Nc3ccc(N4CCOCC4)cc3)c3c2CCO3)c1,–,22.4 µM (active),–
COc1ccc(S(=O)(=O)N2[C@@H]3CC[C@H]2CC(NC(=O)c2ccncc2)C3)cc1 (stereo not given in full),-14.8%,–,–
CCn1ncc(N2CCC(NC(=O)C(C)c3ccccc3)CC2)cc1=O (stereo not given),-2.7%,–,–
Cc1ccccc1NC(=O)CN1C(=O)NC(c2ccccc2Cl)C2=C1COC2=O (stereo not given),-0.401%,–,–
O=C(c1nc(-c2cccnc2)c2cnccn12)N1CCN(c2ncccn2)CC1,-2.6%,–,–
COc1cccc(CC(=O)N[C@@H]2C[C@H](Cn3cc(C4CC4)nn3)[C@@H](O)[C@H]2O)c1,–,inactive,–
Cc1nc(N2CCC(C(=O)NCc3ccc(C(C)C)cc3)CC2)cc(C(F)(F)F)n1,–,31.6 µM (active),–
O=C(c1cccc(F)c1)N1CCCC(c2nccn2Cc2cscn2)C1 (stereo not given),-9.43%,–,–
COC(=O)C1=C(C)N=C2SC=C(CC(=O)NCc3ccco3)N2C1c1cccc(F)c1 (stereo not given),-28.9%,–,–
CC(C)N1Cc2cc(C(=O)O)sc2C1,10.9%,–,–
CC(C)Cc1ccc(CN2CCC3(CC2)Cc2ccccc2CNC3=O)cc1,–,22.4 µM (active),–
CNC(=O)[C@@H]1CN(Cc2cccc(OC)c2)C[C@H]1CO,-2.57%,–,–
CC(=O)Nc1ccc(S(=O)(=O)N[C@H]2CO[C@H]3[C@@H]2OC[C@@H]3n2nnnc2Oc2ccccc2)cc1,-19.3%,–,–
